Results taken from PubChem BioAssay AID504332 (National Center for Advancing Translational Sciences (NCATS), 2011).
Where “and” joins values, the source holds several entries; their conditions need not be identical. Equal entries are not always repeated. Among all 350,000 compounds or so, about 31,000 (8.9%) were called active. Another 15% or so got no clear call; they are omitted. Only a selection was taken, and actives are over-represented in it overall. A number with no mark means an inactive call. The call rests on the fitted dose curve; in most records, active means well fitted inhibition curve with a large enough effect; inconclusive means small, poorly fitted or top-dose-only effect; inactive means no such curve, though single readings can be large or run the other way.

Molecular target: Histone-lysine N-methyltransferase EHMT2 (Homo sapiens) (UniProt Q96KQ7)
Sequence (Q96KQ7 913-1193 limits assumed): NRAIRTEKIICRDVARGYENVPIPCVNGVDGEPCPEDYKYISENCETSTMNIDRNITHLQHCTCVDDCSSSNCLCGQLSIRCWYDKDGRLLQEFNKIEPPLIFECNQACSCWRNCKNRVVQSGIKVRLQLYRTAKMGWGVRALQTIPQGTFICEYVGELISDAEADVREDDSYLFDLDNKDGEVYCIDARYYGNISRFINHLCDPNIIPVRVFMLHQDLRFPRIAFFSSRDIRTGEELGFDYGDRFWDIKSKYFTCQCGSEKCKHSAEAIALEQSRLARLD
Assay: qHTS Assay for Inhibitors of Histone Lysine Methyltransferase G9a; further: nearly all actives have a fitted effect of over 75% in size
Settings: G9a H3K9 monomethylation, AlphaScreen, 2 h; series mostly up to 59 µM; activity, negative = inhibition: at the top concentration
Summary of the method: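 Methyltransferase reactions run at room temperature for 2 h (20 nM enzyme, 500 nM biotin-H3K9 peptide, 20 uM SAM) after a 15 min compound preincubation; product detected by AlphaScreen beads and anti-H3K9me1 antibody.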
On the % scale 0 is the no-effect control and ±100 the full control effect; potency means the concentration at half of the fitted maximal effect.

SMILES	activity, negative = inhibition	Potency
Cc1ccc(CNC(=O)COc2ccc3c(c2)CCC3)cc1	26.7%	–
Cc1cc(=O)c2cc(C(=O)Nc3cccc(C)c3C)ccc2[nH]1	-8.29%	–
O=C(NC(=S)Nc1ccccc1N1CCCCC1)c1ccc(F)cc1	-39.7% [at 102 µM]	–
O=C(COC(=O)c1cnccn1)Nc1ccc(Cl)cc1C(F)(F)F	-3.19% [at 0.501 µM]	–
O=C(c1ccc(Cl)nc1)N1CCN(S(=O)(=O)c2ccc3c(c2)OCCO3)CC1	-21.6% [at 12.7 µM]	–
CC(C)C(C)(C#N)NC(=O)CSc1nc2scc(-c3ccccc3)c2c(=O)[nH]1 (centres undefined)	–	28.2 µM (active)
COc1cnc(-c2ccccn2)nc1Oc1ccc(C(C)(C)C)cc1	16.9% [at 102 µM]	–
CC(=O)Nn1cc2c(=O)n(C)c(=O)n(C)c2c1	–	35.5 µM (active)
CCCCNC(=O)Cn1nc(C)c(S(=O)(=O)N2CCOCC2)c1C	8.75% [at 12.7 µM]	–
Cc1ccc2nc(SCC(=O)Nc3cccc4ccccc34)nc(=O)n2c1	-26.2% [at 102 µM]	–
Cc1noc2ncnc(NCc3ccccc3Cl)c12	1.98%	–
CC(C)OCC(O)CN1CCN(C(c2ccccc2)c2ccccc2)CC1 (centres undefined)	–	50.1 µM (active)
Cn1c(=O)c2c(SCC(=O)N3CCc4ccccc43)nc(-c3ccc(Cl)cc3)nc2n(C)c1=O	0.591%	–
Cc1cccc(N(Cc2ccccc2)C(=O)c2cc(S(=O)(=O)N3CCOCC3)ccc2F)c1	-26.9% [at 102 µM]	–
O=C1C(Cc2ccc(O)cc2)NC(=S)N1Cc1ccccc1 (centres undefined)	4.15% [at 102 µM]	–
COc1ccccc1C1/C(=C(/O)c2ccc(OC(C)C)cc2)C(=O)C(=O)N1c1cc(C)on1 (centres undefined)	–	1.26 µM (active)
COc1ccc(Cn2ccn(Cc3cccc(OC)c3)c(=O)c2=O)cc1	-3.66%	–
Cc1ccc(N2C(=O)C3CC3C2=O)cc1 (centres undefined)	11.1% [at 102 µM]	–
COc1ccc(C2C(=O)N(C3CCCCCC3)CC(=O)N2CCc2ccc(Cl)cc2)cc1OC (centres undefined)	-9.54%	–
CC(C)C(=O)Nc1nnc(SCC(=O)N2C(C)CCCC2C)s1 (centres undefined)	–	79.4 µM (active)
Cc1cc(C)cc(NC(=O)N2CCCCCCC2)c1	6.79% [at 102 µM]	–
C/C(=N\Nc1cccc(C(=O)O)c1)c1ccc2c(c1)Nc1ccccc1S2	–	3.16 µM (active)
O=c1oc2ccccc2cc1-c1csc(Nc2ccc(O)cc2)n1	–	12.6 µM (active)
COc1ccc(Nc2cc(C(=O)NCCCN(C)c3ccccc3)c3ccccc3n2)c(OC)c1	–	7.94 µM (active)
CCc1ccc(OC(C)C(=O)Nc2ccc(S(=O)(=O)Nc3cc(C)on3)cc2)cc1 (centres undefined)	-9.68% [at 102 µM]	–

SMILES	activity, negative = inhibition	Potency
COc1ccc(NC(=O)c2sccc2SCC#N)cc1	–	7.94 µM (active)
Cc1cccc(C)c1NC(=O)CNC(=O)C1CCCC1	26.8% [at 12.7 µM]	–
COc1ccc(-n2ncc3c2CC(C)(C)CC3NC(=O)CCc2c(C)nn(C)c2C)cc1 (centres undefined)	22.3% [at 102 µM]	–
COc1ccc(NC(=O)Nc2cccc3cccnc23)cc1	-19.4% [at 102 µM]	–
O=C(OCC(=O)N1CCc2ccccc21)c1ccc([N+](=O)[O-])cc1	-12.4% [at 2.33 µM]	–
Cn1c(=O)c2[nH]c(NCC3CCCO3)nc2n(-c2ccccc2)c1=O (centres undefined)	–	8.91 µM (active)
COc1ccc2nc(SCc3ccccc3)nc(C)c2c1	285%	–
NC(=O)NCCCC(=O)O	-0.244% [at 12.7 µM]	–
C=C(C)CNc1cc(S(=O)(=O)N2CCOCC2)ccc1Oc1ccccc1	21.5% [at 12.7 µM]	–
O=c1[nH]c(=O)c2nc3ccccc3nc2[nH]1	-3.42% [at 12.7 µM] and 46.4% [at 12.7 µM]	–
COc1cccc(C2Nc3cccc4cccc(c34)N2)c1	–	20 µM (active)
Cc1cccc(-n2cnc(C(=O)Nc3cccnc3)c2)n1	-4.43% [at 102 µM]	–
COc1ccccc1Nc1cc(C(=O)NCCCN(C)C2CCCCC2)c2ccccc2n1	10.4%	–
COc1cccc(Nc2nc3ccccc3c3nncn23)c1	3.66%	–
O=C(NCCCc1ccccc1)c1cc(COc2c(F)cccc2F)on1	178% [at 102 µM]	–
Cc1ccc(OCCNC(=O)CN2C(=O)NC3(CCCC3)C2=O)cc1	19.1% [at 2.33 µM]	–
O=c1c(-c2ccccc2Cl)c[nH]n1-c1ccccc1	-14.7% [at 102 µM]	–
COc1cccc2sc(NNC(=O)c3nc4ccccc4s3)nc12	–	12.6 µM (active)
O=C(Nc1cccnc1)c1cc(Cl)ccc1Cl	5.34% [at 102 µM]	–
CCCCOc1ccc(-c2ncc(C(=O)OCC)c(N)n2)cc1	6.88% [at 12.7 µM]	–
Cc1ccsc1C(=O)NCCc1ccco1	-0.499% [at 12.7 µM]	–
COC(=O)C1=C(C)NC(=S)NC1c1ccc(OCC(=O)N2CC(C)OC(C)C2)c(OC)c1 (centres undefined)	-3.57% [at 12.7 µM]	–
COc1ccccc1N1CCN(CC(=O)NC(=O)NCc2ccco2)CC1	6.46% [at 102 µM]	–
Cc1ccccc1NC(=O)CSc1nc2ccc(Nc3nc(N4CCOCC4)nc(N4CCOCC4)n3)cc2s1	1.18% [at 102 µM]	–
O=C(COc1ccc(Cl)cc1)N(Cc1ccco1)Cc1ccco1	-9.12%	–

SMILES	activity, negative = inhibition	Potency
Cc1cc(NC(=O)C2CCC(CNS(=O)(=O)c3ccc(Br)s3)CC2)ccc1Br (centres undefined)	-2.51%	–
Cc1cc(C)cc(NC(=O)Cn2c(=O)c3ccccc3n3nncc23)c1	6%	–
Cc1ccc(C)c(NC(=S)NCC(c2cccnc2)N2CCOCC2)c1 (centres undefined)	2.92% [at 102 µM]	–
O=C(NCC1CCCO1)c1cc2c([nH]c3ccccc32)c(-c2ccc(F)cc2)n1 (centres undefined)	6.78% [at 12.7 µM]	–
CC1CCC2CCCCC2N1C(=O)c1cc([N+](=O)[O-])cc([N+](=O)[O-])c1 (centres undefined)	–	44.7 µM (active)
CC(OC(=O)CCCc1c[nH]c2ccccc12)C(=O)Nc1ccc(S(N)(=O)=O)cc1 (centres undefined)	14.8% [at 0.501 µM]	–
Cc1nc(SCc2ccc(F)cc2)c([N+](=O)[O-])[nH]1	–	25.1 µM (active)
Cc1[nH]c2ccccc2c1C(c1ccccc1)c1cccs1 (centres undefined)	-1.34%	–
c1ccc(C(c2ccccc2)N2CCN(Cc3nnnn3C3CCCCC3)CC2)cc1	1.35%	–
O=C(O)[C@@H](S)[C@H](S)C(=O)O	–	6.31 µM (active)
CCOC(=O)CNC(=O)CSc1nnc(COc2ccc(Cl)cc2)n1CC	–	20 µM (active)
CC(=O)Nc1ccc(NC(=O)C(NS(=O)(=O)c2ccc3c(c2)OCCO3)C(C)C)cc1 (centres undefined)	15.5% [at 12.7 µM]	–
Cc1ccc(-c2nc(SCc3ccc(Br)cc3)n3[nH]c(=O)cc3n2)cc1	-1.28%	–
CCCOc1ccc(C2=CSC3=NCCN23)cc1Cl	-12.4% [at 102 µM]	–
O=c1cc(COc2cccc(C(F)(F)F)c2)nc2sc3c(n12)CCCC3	4.72%	–
COCc1[nH][nH]c(=O)c1C=Nc1ccc(F)cc1F	–	20 µM (active)
CC1CN(C(=O)c2ccccc2NS(=O)(=O)c2cccc([N+](=O)[O-])c2)CC(C)O1 (centres undefined)	18.8%	–
CCCNC(=O)c1ccc(Cn2c(SCC(N)=O)nc3ccccc3c2=O)cc1	2.19%	–
O=[N+]([O-])c1ccc(N/N=C/c2ccccc2)cc1	–	inactive
Cc1ccc(Cn2cc(CCC(=O)NCc3ccc(OC(C)C)cc3)c3ccccc32)cc1	-0.207%	–
CCC1=Nc2cc(C(=O)NCCCOC(C)C)ccc2Sc2ccc(C)cc21	1.84%	–
COc1ccc(OC)c(NC(=O)CSC2=Nc3ccccc3C3=NC(CC(=O)NCc4ccc(F)cc4)C(=O)N23)c1 (centres undefined)	-3.53%	–
CCOC(=O)c1c(NC(=O)C2CCN(S(=O)(=O)c3ccc(Cl)cc3)CC2)sc2c1CCCC2	21.6% [at 102 µM]	–
COc1ccc(C[C@H](C(=O)O)N2C(=O)c3ccc(C(=O)O)cc3C2=O)cc1	8.45% [at 12.7 µM]	–
CC1CCCC(C)N1C(=O)CN1CCN(c2nc(-c3ccc(F)cc3)cs2)CC1 (centres undefined)	-13.6%	–

SMILES	activity, negative = inhibition	Potency
COc1cccc(/C=C/C(=O)OCC(=O)N2CCCc3ccccc32)c1	23.6% [at 102 µM]	–
COc1cccc(-c2nc3n(n2)C(c2ccccc2Cl)C(C(N)=O)=C(C)N3)c1 (centres undefined)	4.56%	–
CCN(CC)c1ccc(C(=O)NNC(=O)CCc2nc3ccccc3c(=O)[nH]2)cc1	34.4% [at 102 µM]	–
CC1CCN(S(=O)(=O)c2ccc3c(c2)N(CC(=O)NCc2ccccc2Cl)C(=O)CO3)CC1	18.5%	–
Cc1ccccc1OCC(=O)Nc1nnc(S(=O)(=O)N2CCCC2)s1	–	2.24 µM (active)
COc1ccc(NS(=O)(=O)c2ccc(C)c(C(=O)NNC(=O)c3csc(N4CCOCC4)n3)c2)cc1	2.43% [at 102 µM]	–
CC1CC(=O)Nc2ccccc2N1C(=O)COc1ccc2cc(Br)ccc2c1 (centres undefined)	-5.57% [at 2.33 µM]	–
CCc1cc2cc(OC)ccc2nc1SCC(=O)Nc1cc(OC)c(OC)cc1C(=O)O	–	50.1 µM (active)
COc1ccc(C(=O)Nc2ccc(C3(C#N)CCCC3)cc2)cc1OC	5.57% [at 0.501 µM]	–
O=c1cc(-c2ccccc2)[nH]c2cc(F)ccc12	1.07% [at 102 µM]	–
CCN(CC)S(=O)(=O)c1ccc2c(c1)c(=O)c(C(=O)N1CCN(c3cccc(Cl)c3)CC1)cn2C	2.37%	–
COC(=O)c1c(NC(=O)CCCC(=O)O)sc2c1CCCCC2	23% [at 12.7 µM]	–
NC(=O)C1CCN(C(=O)c2ccc3c(=O)n(Cc4cccc(Br)c4)c(=S)[nH]c3c2)CC1	–	39.8 µM (active)
COc1ccc(S(=O)(=O)N(C)CC(=O)N2CCCC2)cc1	-6.5% [at 102 µM]	–
CC1=C(c2ccc(Cl)cc2)S(=O)(=O)N=C1N1CCN(c2cc(C)ccc2C)CC1	-4.09%	–
C=C(C)CNC(=S)N/N=C/c1ccccc1OCC(=O)O	–	11.2 µM (active)
CC(C)CC(N=C1NC(C)(C)Cc2ccccc21)C(=O)O (centres undefined)	12.6%	–
CSc1ccc(CCNC(=O)c2ccc3c(c2)nc2n3CCOC2)cc1	-0.567%	–
Cc1c(NC(=O)Cc2ccccc2)cccc1-c1nc2cccnc2s1	-27.2%	–
CC(=O)CCC(=O)c1ccc2ccccc2c1	18.9%	–
CC1=C(C(=O)OCC2CCCCC2)C(c2c(F)cccc2Cl)CC(=O)N1 (centres undefined)	7.87%	–
Cc1ccc2nc(COc3cccc(NC(=O)c4ccccc4Cl)c3)cc(=O)n2c1	10.2%	–
O=S(=O)(Nc1ccc(-c2ccc(N3CCOCC3)nn2)cc1)c1cc(Cl)ccc1Cl	-28.8% [at 2.33 µM]	–
COCCNc1ccc(-c2n[nH]c(=O)c3ccccc23)cc1[N+](=O)[O-]	-2.77% [at 102 µM]	–
